Source: PubChem BioAssay (NCI)
This is part of a sample that, as a whole, favours compounds with a hit. Of some 79,000 tested, about 15% had one in any assay. Active and inactive are the calls of the source. Cut-off read from the data, not from the text of the source: active = growth inhibition above about 70%; inactive = the rest.

assay: NCI Yeast Anticancer Drug Screen. Data for the mlh1 rad18 strain (AID 175); settings: S. cerevisiae mlh1 rad18 strain growth inhibition; at 50.0 µM; stronger effect = higher value
How it was run: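 Read-out is yeast growth inhibition, calculated against vehicle-only controls. The compound was applied to a strain engineered with DNA damage repair alterations.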

Question: With CCOc1cccc(C=Nc2ccccc2SSc2ccccc2N=Cc2cccc(OCC)c2O)c1O as the molecule, how does the growth inhibition read?
Answer: 68.5% (inactive)

Question: For c1csc(NC(Nc2nccs2)C23CC4CC(CC(C4)C2)C3)n1, which growth inhibition is on record?
Answer: 7.45% (inactive)

Question: With O=C1C(Cc2ccc(O)cc2)NC(=S)N1c1ccccc1 (stereo not given) as the molecule, how does the growth inhibition read?
Answer: -19.8% (inactive)

Question: For CO/N=C1\C(O)CC2C(C)(CCC3C2(C)CCC2(C)C4CC(C)(C)CCC4(C)CCC32C)C1C (stereo not given), which growth inhibition is on record?
Answer: -5.85% (inactive)

Question: With CCOc1cn(C2OC(CO)C(O)C2O)c(=O)[nH]c1=O (stereo not given) as the molecule, how does the growth inhibition read?
Answer: 3.5% (inactive)

Question: With OCC1CCN(CCOCc2ccccc2)C1 (stereo not given) as the molecule, how does the growth inhibition read?
Answer: 7.6% (inactive)

Question: Which growth inhibition does the source give for Cc1cc(C(C)(C)C)ccc1S(=O)(=O)/C=C/c1ccccc1 here?
Answer: -26.1% (inactive)

Question: For N#CC1C=CN(Cc2ccccc2)C=C1C(=O)c1ccccc1 (stereo not given), which growth inhibition is on record?
Answer: 5.2% (inactive)

Question: With CC1=NN(C(=O)c2ccc(Cl)cc2)C(=O)C1N=Nc1ccc(S(=O)(=O)Nc2ccccn2)cc1 (stereo not given) as the molecule, how does the growth inhibition read?
Answer: 30.7% (inactive)

Question: For CCCCCCCCCCCCCCCCOc1ccc(N)cc1, which growth inhibition is on record?
Answer: 1.1% (inactive)

Question: Which growth inhibition does the source give for O=S1(=O)C2C=CC1CCCC2 here?
Answer: 2.05% (inactive)

Question: For Cn1ncc2c(N)nc(NCCO)nc21, which growth inhibition is on record?
Answer: -0.2% (inactive)

Question: Which growth inhibition does the source give for O=CC(O)C(O)C(O)C(O)COC1OC(CO)C(O)C(O)C1O (stereo not given) here?
Answer: 11.1% (inactive)

Question: For CC(O)CNCC(C)(C)N (stereo not given), which growth inhibition is on record?
Answer: -1.95% (inactive)

Question: With CC(=O)OCC(OC(C)=O)C(OC(C)=O)C(/C=C/N=[N+]([O-])c1ccccc1)OC(C)=O (stereo not given) as the molecule, how does the growth inhibition read?
Answer: 44.9% (inactive)

Question: Which growth inhibition does the source give for O=C(/C=C/c1ccco1)CCN1CCOCC1 here?
Answer: 13.8% (inactive)

Question: With CC1CC2C3(C1)CC(C(=O)OC3=O)C2(C)C (stereo not given) as the molecule, how does the growth inhibition read?
Answer: 23.4% (inactive)

Question: With CCOC(=O)c1ccc(-c2cccs2)[nH]1 as the molecule, how does the growth inhibition read?
Answer: -11.9% (inactive)

Question: With CS(=O)(=O)ON1C(=O)c2ccccc2C1=O as the molecule, how does the growth inhibition read?
Answer: -9.55% (inactive)

Question: For O=C(Nc1cc(-c2ccccc2)[nH]n1)c1ccccc1Cl, which growth inhibition is on record?
Answer: 28.3% (inactive)

Question: With C1=CCc2cc3c(cc2=C1)C=c1ccccc1=3 as the molecule, how does the growth inhibition read?
Answer: -19.4% (inactive)

Question: For CCCNC(=O)Nc1ccc2c(c1)Cc1cc([N+](=O)[O-])ccc1-2, which growth inhibition is on record?
Answer: -14.3% (inactive)

Question: With CCCCCC(=C/c1ccccc1)/C=N/N1CCN(/N=C/C(=C/c2ccccc2)CCCCC)CC1 as the molecule, how does the growth inhibition read?
Answer: 11.2% (inactive)

Question: Which growth inhibition does the source give for CCc1cccc(CC)c1NC1=CC(=O)C(=O)c2ccccc21 here?
Answer: 18.2% (inactive)

Question: For COc1ccc(CNc2ccccc2C(=O)O)cc1OC, which growth inhibition is on record?
Answer: 8.65% (inactive)

Question: With Brc1nc(-[n+]2ccccc2)[n-]c1Br as the molecule, how does the growth inhibition read?
Answer: 1.4% (inactive)

Question: With COC(=O)C(N)CSc1ccc([N+](=O)[O-])cc1[N+](=O)[O-] (stereo not given) as the molecule, how does the growth inhibition read?
Answer: 48.9% (inactive)

Question: Which growth inhibition does the source give for Oc1cc2cc(-c3ccccc3)[nH]c2c2ccccc12 here?
Answer: 1.3% (inactive)

Question: For CCCCS/C=C\C(=O)OCC, which growth inhibition is on record?
Answer: -15.4% (inactive)

Question: With CCOC(=O)c1c2cccccc-2nc1Nc1cccc2c(C)ccnc12 as the molecule, how does the growth inhibition read?
Answer: 5.55% (inactive)

Question: Which growth inhibition does the source give for CC1=NN(C(=O)c2ccncc2)C(=O)C1N=Nc1ccc(F)cc1 (stereo not given) here?
Answer: -4.9% (inactive)

Question: Which growth inhibition does the source give for CCOC(=O)c1ccc(NC(=O)CCCCl)cc1 here?
Answer: -24.3% (inactive)

Question: For Cc1[nH]c(=O)[nH]c(=O)c1/C=C/C(=O)NC(CO)CS(=O)CS(C)=O (stereo not given), which growth inhibition is on record?
Answer: -10.4% (inactive)

Question: With C[N+]12C=CC=C1C(N1CCCC1)c1sc(-c3ccc(Cl)cc3)cc12 (stereo not given) as the molecule, how does the growth inhibition read?
Answer: 16.4% (inactive)

Question: For Cc1nc(N=C(N)N)nc2ccccc12, which growth inhibition is on record?
Answer: 14.2% (inactive)

Question: For N#CCOS(=O)(=O)O, which growth inhibition is on record?
Answer: -1% (inactive)

Question: With Nc1ncccc1C(=O)O as the molecule, how does the growth inhibition read?
Answer: -3.05% (inactive)

Question: Which growth inhibition does the source give for CN(C)CCNC(=O)c1cccc2nc3c(C(=O)NCCN(C)C)cccc3nc12 here?
Answer: -40.5% (inactive)

Question: For COc1ccc2c(C(=O)O)cc3c4ccccc4ncc3c2c1, which growth inhibition is on record?
Answer: -13.2% (inactive)

Question: Which growth inhibition does the source give for CC(C)COP(C)(=O)C(N)(C(F)(F)F)C(F)(F)F (stereo not given) here?
Answer: -12.4% (inactive)
